GPR151 activ = activates the human receptor GPR151; Q8TDV0; hit rate 1% among 650,000; PathHunter beta-arrestin GPR151 cells, luminescence; activation, % at 11.2 µM; AID 1508602; in the data active = activation above about 4.9%;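 note: 0% = median of compound wells and 100% = cells with positive control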
TEAD-YAP inh = TEAD-YAP interaction inhibition; HEK-TIYL cells, TEAD-Gal4/YAP UAS-luciferase luminescence; inhibition, % at 9.12 µM; hit rate 1.4% among 640,000; AID 1259422; in the data active = inhibition above about 32%;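 note: 0% = median of test compound wells and 100% = reference inhibitor wells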
FBW7 activator = human FBW7 E3 ligase activation, primary screen. Q969H0. AlphaScreen FBW7–phospho-cyclin E peptide binding, activator screen. normalized activity (activation), % at 26.1 µM. hit rate 0.13% among 650,000; in the data active = normalized activity above about 1.9%;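 note: purified mutant Fbw7 with reduced substrate affinity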
MITF inh = blocks human microphthalmia-associated transcription factor; AlphaScreen MITF homodimerization, bead proximity signal; inhibition, % at 2.6 µM; hit rate 0.91% among 650,000; AID 1259374; in the data active = inhibition above about 50%;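 note: 0% = vehicle wells with protein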
MITF confirm = confirmation of human MITF inhibitors; shares compounds with MITF inh; AlphaScreen MITF homodimerization, biotin/His-MITF beads; inhibition, % at 2.6 µM; hit rate 16% among 4,700; AID 1259372;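 active = inhibition above a cutoff derived from the DMSO control wells, cut at about 28% in these data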;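 note: 0% = MITF dimer wells with DMSO only; inhibitors lower the bead chemiluminescence by keeping MITF from dimerizing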
AS interf DR = counter-screen: compounds optically interfering with AlphaScreen; shares compounds with MITF inh; AlphaScreen optical interference counterscreen, cell-free; IC50, µM; hit rate 6% among 480; AID 1259373; call rule not given here
AlphaScreen intf2 = AlphaScreen optical interference, counter-screen; shares compounds with MITF inh; hit rate 7.6% among 4,700; LysRS AlphaScreen counterscreen, signal interference, triplicate; inhibition, % at 2.6 µM;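 active = inhibition above a cutoff derived from the DMSO control wells, cut at about 30% in these data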
Numbers without * were called inactive; / = no result shown. Most compounds without a hit are left out; they make up all but 3.4% or so of the library.

SMILES | GPR151 activ | TEAD-YAP inh | FBW7 activator | MITF inh | MITF confirm | AlphaScreen intf2 | others
O=C1N[C@@H](Cc2c[nH]c3ccccc23)C(=O)N2CCN(C(=O)NC3CCCCC3)C[C@H]12 | -2 | 12 | 0 | 76* | 72* | -9 | AS interf DR=>6.5
O=C(C1CCCN(Cc2cccc(Cl)c2)C1)N1CCCCC1 (stereo not drawn) | 1 | -3 | 0 | 44 | / | /
Cc1cc(C)n2nc(N)c(N)c2n1 | 0 | -13 | 0 | 62* | 29* | 1 | AS interf DR=>12
CC(=O)OC1C2CC(C1Br)C(C(F)(F)F)(C(F)(F)F)N2 (stereo not drawn) | 0 | -4 | 0 | 55* | -4 | -2
CCc1cccc(OCC(=O)Nc2ccccc2C(=O)O)c1 | -1 | -27 | 1 | 9 | / | /
O=C(Cn1ncn2nc(-c3cccs3)cc2c1=O)NC1CCCc2ccccc21 (stereo not drawn) | 1 | 2 | 0 | 6 | / | /
Cn1cccc1CN1CCN(C(=O)c2ccc(F)cc2)CC1 | 0 | 4 | 0 | 53* | 11 | 18
COCCCNCCOc1ccc2ccccc2c1Br | 0 | -4 | 0 | 59* | 7 | 18
COc1ccc(CN2CCN(CC3CC4C=CC3C4)CC2)c(OC)c1 (stereo not drawn) | 1 | 1 | 0 | 72* | 5 | -1
CC(C)(C)CC(C)(C)NC(=O)c1cccc([N+](=O)[O-])c1 | -2 | 2 | 1 | 70* | 2 | 10
Fc1cccc(CN2CCC(N3CCCCC3)CC2)c1 | -1 | 4 | 0 | -8 | / | /
COc1ccc(CN2CCN(Cc3ccc(OC)c(Br)c3)CC2)cc1 | 0 | 10 | 0 | 62* | 14 | -3
COc1cc(/C=C/c2ccc3cccc(OC(C)=O)c3n2)cc(OC)c1OC(C)=O | -1 | 7 | 0 | 8 | / | /
CCn1cc(-c2ccc3cnc(Nc4ccc(-n5cnc(N6CCOCC6)n5)cc4)nc3c2Cl)cn1 | 0 | 0 | 0 | 12 | / | /
CC(C)CC(=O)NS(=O)(=O)c1ccc(NC(=O)c2ccc(Cl)cc2)cc1 | 2 | 1 | 0 | 14 | / | /
C1=CC2CC1CC2CN1CCN(Cc2ccccn2)CC1 (stereo not drawn) | -1 | -4 | 0 | 74* | 13 | 23
CCCNC(=O)CSc1nccn1Cc1ccc2c(c1)OCO2 | 0 | -1 | 0 | 13 | / | /
COc1ccc(N(CC(=O)Nc2cccc(Cl)c2C)S(C)(=O)=O)cc1OC | 0 | -7 | 0 | 15 | / | /
COc1ccc(NC(=O)COC(=O)c2ccc(NC(N)=O)cc2)c([N+](=O)[O-])c1 | -1 | 6 | 0 | 0 | / | /
CCCN1CCC(NCCc2ccc(Cl)cc2)CC1 | 0 | 5 | 0 | 51* | 0 | 1
CCOC(=O)c1c(-c2ccc(C)c(C)c2)csc1NC(=O)CN1CCN(C)CC1 | 0 | 9 | 0 | 90* | -3 | 5
COc1ccc(NC(=S)N(CCC(C)C)C2CCN(C(C)=O)CC2)cc1 | 0 | 1 | 0 | 8 | / | /
Cc1ccc(CN2CCC(C(=O)NC(C)C)CC2)cc1 | -1 | 8 | 0 | 65* | -5 | -4
Fc1ccc(-c2cc(NCCCn3ccnc3)nc(-c3ccccc3)n2)cc1 | -1 | 7 | -1 | 55* | 34* | 42*
COc1ccc(-c2cc(C3CC3)nc(SCC(N)=O)c2C#N)cc1 | -1 | 14 | 0 | 51* | -4 | -5
SMILES | GPR151 activ | TEAD-YAP inh | FBW7 activator | MITF inh | MITF confirm | AlphaScreen intf2 | others
Cc1ccc(-n2nc3ccc(N)cc3n2)cc1Cl | -1 | -20 | 0 | -5 | / | /
CCc1ccccc1NC(=O)C1CC2CCCN2C12C(=O)Nc1ccccc12 (stereo not drawn) | 0 | -5 | 0 | -7 | / | /
CCC(C)c1ccccc1OCC(=O)Nc1cc(C)on1 (stereo not drawn) | 0 | 3 | 0 | -9 | / | /
Cc1[nH][nH]c(=O)c1C(c1ccc([N+](=O)[O-])o1)c1c(C)[nH][nH]c1=O | 0 | 4 | -1 | 59* | 28* | -1 | AS interf DR=>6.5
Cc1ccc(-c2csc(NC(=O)CS(=O)(=O)c3ccc(F)cc3)n2)cc1 | -1 | -5 | 0 | 2 | / | /
O=C(c1cccc2ccccc12)N1CCN(Cc2cccc([N+](=O)[O-])c2)CC1 | 0 | 6 | 0 | 76* | 14 | 18
COc1ccc(CN2CCN(Cc3cccc(OC)c3OC)CC2)cc1Br | 2 | -4 | 0 | 75* | 10 | 18
COc1ccc(COCC(O)CNCCOCCO)cc1OC (stereo not drawn) | 0 | -4 | 0 | 5 | / | /
